Results: PubChem BioAssay

Experiment: viability profiling in RPMI8226 myeloma cells – cell-based, resazurin fluorescence, basal, 24 h, PK04 Diversity Set, profiling panel (AID 1180);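 further: RPMI8826 multiple myeloma cell line at 5000 cells per well; test concentration not given here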
Details: higher = more signal

Row | SMILES | z-score
1 | COC(=O)[C@@]1(Cc2ccc(OC)cc2)[C@H]2c3cc(C(=O)N4CCCC4)n(CCc4ccccn4)c3C[C@H]2CN1C(=O)c1ccccc1 | -2.73
2 | CC(=O)N1Cc2ccccc2C[C@@]2(N=C(c3ccc(OCCCO)cc3)O[C@H]2c2ccccc2)C1=O | -4.8
3 | CC(C)NC(=O)[C@@]1(c2ccc([N+](=O)[O-])cc2)CC(=O)N(C(C)C)[C@@H]1c1ccc(CO)cc1 | -0.792
4 | CC(C)C(O)C1C=CC2C(=O)N(C)C(=O)C2N1N1CCCCC1 (stereo not given) | -0.323
5 | CCCC[C@@H]1C[C@H]1[C@@H](NC(=O)c1ccccc1)c1ccccc1 | -1.07
6 | CCN(CC)c1ccc(N2CC=CC34O[C@@H]5/C=C\CCCOC(=O)C5[C@H]3C(=O)N(CCCO)[C@@H]4C2=O)cc1 (stereo not given in full) | 0.566
7 | COc1ccc(C(O)C2C=CC3C(=O)N(c4ccccc4)C(=O)C3N2Nc2ccccc2)c2ccccc12 (stereo not given) | -1.95
8 | O=[N+]([O-])c1ccc(C[n+]2ccc(CCCO)cc2)o1 | -0.211
9 | C[N+](C)(C)CCCCNC(=O)[C@H]1C[C@H]2C(=O)N3CCC[C@H]3C(=O)N2[C@H]1c1ccc(O)cc1 | -0.977
10 | COCCOC(=O)N1C(=O)[C@@]2(c3ccccc31)[C@H](C(=O)N1CCCCCCC1)[C@H]1C(=O)O[C@H](c3ccccc3)[C@H](c3ccccc3)N1[C@@H]2c1ccccc1OCCO | -0.201
11 | C=CCC(OC(C)=O)[C@@H]1[C@@H](N(Cc2ccc(-c3ccccc3)cc2)C(=O)c2ccc(C)cc2)c2cc(OCCCO)ccc2N1C(=O)Cc1ccc(OC)cc1 (stereo not given in full) | 0.72
12 | COC(=O)[C@@]1(Cc2ccc(OC)cc2)[C@H]2c3cc(C(=O)N4CCCC4)n(C[C@H](O)CO)c3C[C@H]2CN1C(=O)c1ccccc1 | -0.595
13 | O=C1O[C@H](c2ccccc2)[C@H](c2ccccc2)N2[C@H]1[C@@H](C(=O)NC[C@H](O)c1ccccc1)[C@]1(C(=O)Nc3ccc(C#CC4=CCCCC4)cc31)[C@H]2c1ccc(O)cc1 | -3.63
14 | COc1ccc([Si](C)(C)[C@@H]2[C@@H](CCO)O[C@]3(C(=O)N(Cc4ccccc4)c4ccc(N(C=O)c5ccccc5)cc43)[C@H]2C)cc1 | -1.6
15 | COc1cc(NN2C(C(O)c3ccccc3)C=CC3C(=O)N(c4ccccc4)C(=O)C32)cc(OC)c1OC (stereo not given) | -0.827
16 | CN(C)CCCCNC(=O)[C@@H]1C[C@@H]2C(=O)N[C@@H](CCCCN)C(=O)N2[C@@H]1c1cccc(OCCO)c1 | -0.165
17 | COc1c(C)cc(-c2cc3c(c(-c4ccccc4)n2)[Si](C(C)C)(C(C)C)O[C@H]3c2ccccc2)cc1C | -0.327
18 | [N-]=[N+]=NCc1ccccc1C[C@]1(C(=O)NCc2ccccc2)COC(c2ccc(OCCCO)cc2)=N1 | -4.15

Row | SMILES | z-score
19 | C=CCOC(=O)[C@@H]1[C@H]2C(=O)O[C@H](c3ccccc3)[C@H](c3ccccc3)N2[C@H](c2ccc(OCCOC(=O)[C@H]3C[C@H]4C(=O)N[C@@H](CCCC[N+](C)(C)C)C(=O)N4[C@H]3c3cccc(OCCO)c3)cc2)[C@@]12C(=O)Nc1ccc(I)cc12 | -0.521
20 | O=C1OCC=C[C@H]2OC34C=CCN(c5ccc(Cl)cc5)C(=O)[C@H]3N(CCCO)C(=O)[C@@H]4[C@@H]12 (stereo not given in full) | 0.0679
21 | O=c1cccc(-c2ccccc2)o1 | -0.156
22 | C=C(COC)C(=O)CC[C@H](OC(=O)c1cccnc1)c1ccccc1OCCO | -2.92
23 | CCCCCN1CC=CC23O[C@@H]4C=CCCOC(=O)C4[C@H]2C(=O)N(CCCO)[C@@H]3C1=O (stereo not given in full) | -0.0665
24 | CCN(CC)c1ccc(N2CC=CC34O[C@@H]5C=CCOC(=O)[C@@H]5[C@H]3C(=O)N(CCCCCO)[C@@H]4C2=O)cc1 (stereo not given in full) | 0.225
25 | C#C[C@H]1Oc2ccccc2S(=O)(=O)N2CCC[C@@H]12 | -0.652
26 | O=C1C2C=CC(C(O)c3ccc(B(O)O)cc3)N(Nc3ccc([N+](=O)[O-])cc3)C2C(=O)N1c1ccccc1 (stereo not given) | -0.423
27 | O=C1OCCC/C=C\[C@H]2OC34C=CCN(CCN5CCOCC5)C(=O)[C@H]3N(CCO)C(=O)[C@@H]4C12 (stereo not given in full) | -0.654
28 | CC(=O)n1cc(C(O)C2C=CC3C(=O)N(c4ccccc4)C(=O)C3N2Nc2ccc(C#N)cc2)c2ccccc21 (stereo not given) | -0.189
29 | COc1ccc(C(=O)Nc2cccc(CN3C(=O)[C@@]4(O[C@@H](CCn5cc([C@H](O)c6ccccc6)nn5)[C@H]([Si](C)(C)c5ccc(OC)cc5)[C@H]4C)c4ccccc43)c2)cc1 | -6.13
30 | COC(=O)[C@@]1(Cc2ccc(F)cc2)[C@H]2c3cc(C(=O)N4CCCC4)n(CCc4ccc(OC)c(Br)c4)c3C[C@H]2CN1C(=O)c1ccccc1 | -4.16
31 | CC(C)N1C(=O)c2ccccc2[C@](C)(C(=O)NC2CC2)[C@@H]1c1ccc(CO)cc1 | 0.798
32 | CCCNC(=O)[C@@]1(C)c2ccccc2C(=O)N(Cc2ccc(OC(F)(F)F)cc2)[C@H]1c1ccc(CO)cc1 | 0.325
33 | C=CCC(OC(C)=O)[C@@H]1[C@@H](N(Cc2ccc(-c3cccc(C(F)(F)F)c3)o2)C(=O)Cc2ccc(OC)cc2)c2cc(OCCCO)ccc2N1C(=O)Cc1ccc(OC)cc1 (stereo not given in full) | 0.695
34 | COC(=O)[C@@]1(Cc2ccccc2)[C@H]2c3cc(C(=O)N(C)C)n(Cc4cc(F)c(F)c(F)c4)c3C[C@H]2CN1C(=O)c1ccccc1 | -0.963
35 | C=C(C)[C@@H]1CC=C(C(O)C2C=CC3C(=O)N(Cc4ccccc4)C(=O)C3N2n2cnnc2)CC1 (stereo not given in full) | -0.334
